# Results: PubChem BioAssay (NCATS)
# Where “and” joins values, the source holds several entries; their conditions need not be identical. Equal entries are not always repeated. Inconclusive results are not listed. Entries that show only a call come without a potency. Calls of active or inactive are those of the source. Unless noted, calls follow the shape of the dose curve; as a rule, active = well fitted curve in the direction sought with a large enough effect; inconclusive = small, poorly fitted or top-dose-only effect, or another doubt; inactive = no such curve, though single readings can be large; an effect the other way counts as inactive or inconclusive.
# Assays:
# [1] = qHTS for differential inhibitors of proliferation of Plasmodium falciparum line Dd2 (AID 1882); settings: Potency: Plasmodium falciparum Dd2 proliferation inhibition; also: nearly all actives have a fitted effect of over 65% in size
# Procedure, shortened: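 Dd2-infected erythrocytes (0.3% parasitemia, 2.5% hematocrit final) incubated with compound 72 h at 37 C, 5% CO2; lysed with saponin/Triton buffer containing SYBR Green I, incubated overnight in the dark, then read by fluorescence (485/535 nm). Normalized to 0.29 uM artemisinin and DMSO.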
# [2] = target: ATP-dependent DNA helicase Q1 (Homo sapiens) (UniProt P46063); assay: qHTS Validation Assay for Inhibitors of RecQ-Like Dna Helicase 1 (RECQ1) (AID 2353); also: potency is read from the fitted curve at half-maximal effect
# Procedure, shortened: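 50 nM RECQ1T1 preincubated 15 min with compound in Tris pH 8.0 buffer with MgCl2, DTT, Tween-20 and 2.5 ug/ml poly(dI-dC); started with 200 nM TAMRA/BHQ-2 forked duplex and 2 mM ATP. Unwinding read as fluorescence (525/598 nm), two reads 2 h apart.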
# [3] = target: RecQ-like DNA helicase BLM (Homo sapiens) (UniProt P54132); assay: qHTS Validation Assay for Inhibitors of Bloom's syndrome helicase (BLM) (AID 2364); also: potency is read from the fitted curve at half-maximal effect
# Procedure, shortened: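 Forked 20-bp duplex substrate (200 nM, TAMRA/BHQ-2) plus 2 mM ATP added after 15 min compound preincubation with 50 nM enzyme, pH 8.0, poly(dI-dC) 2.5 ug/ml. Strand separation followed by fluorescence (525/598 nm) over 2 h, normalized to enzyme-free and DMSO controls.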
# [4] = Cytometric Cell-Based qHTS for Inhibitors of the mTORC1 Signaling Pathway in MEF (Tsc2-/-, p53-/-) Cells (AID 2660);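 also: Tsc2 and p53 null MEFs carrying empty vector with compound for 24 h; percent of cells above a phospho-rpS6 to PI ratio cutoff in each well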
# Procedure, shortened: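 Readout: Alexa-488 phospho-rpS6 (Ser235/236) intensity divided by PI intensity, thresholded against 7.5 nM rapamycin wells and reported as % positive cells. PI cell count served as the viability measure. Compound exposure was 24 hrs at 37 degree Celsius.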
# [5] = High Content Imaging Cell-Based qHTS for Inhibitors of the mTORC1 Signaling Pathway in MEF (Tsc2-/-, p53-/-) Cells (AID 2666); settings: at 38.3 µM (top of the series);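 also: percent of cells scored positive for phospho-rpS6 Ser235/236 immunostaining by imaging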
# Procedure, shortened: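 Cells were plated, dosed with compound after 24 hrs, and incubated another 24 hrs at 37 degree Celsius. Fixed cells were immunostained for phospho-rpS6 Ser235/236 and counterstained, and the normalized signal was scored as % active cells against rapamycin and DMSO controls.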
# [6] = High Content Imaging Cell-Based qHTS for Inhibitors of the mTORC1 Signaling Pathway in MEF Cells (AID 2667);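 also: Tsc2-/- p53-/- MEFs stably re-expressing wild-type Tsc2 exposed 24 h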
# Procedure, shortened: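 Immunofluorescence for rpS6 phosphorylation in MEFs of Tsc2-/-, p53-/- background rescued with WT Tsc2. Compound exposure lasted 24 hrs. Inhibition was scored against rapamycin-treated control wells.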
# [7] = Validation screen for small molecules that induce DNA re-replication in MCF 10A normal breast cells (AID 463097); also: nearly all actives have a fitted effect of over 60% in size
# Procedure, shortened: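 Following 48 hr compound incubation (37 C, 5% CO2), MCF 10A cells receive Hoechst for 40 min at 37 C. Nuclei are then scanned (excitation 405 nm, emission 500-530 nm) for total fluorescence intensity.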
# [8] = target: Ubiquitin carboxyl-terminal hydrolase 2 (Homo sapiens) (UniProt O75604); assay: qHTS Validation Assay for Inhibitors of Ubiquitin-specific Protease USP2a Using CHOP2 as the Reporter (AID 463106); also: potency is read from the fitted curve at half-maximal effect
# Procedure, shortened: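 10nM USP2 core + cpd, 30min RT; add 25nM Ub-CHOP2/25nM substrate; 60min RT; FI 485/531nm. Buffer Tris pH 8.0, CaCl2, BME, CHAPS. Norm. to NEM = 100% inhibition; time-zero read flags fluorescent artifacts.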
# [9] = target: DNA polymerase III PolC-type (Bacillus subtilis (strain 168)) (UniProt P13267); assay: qHTS Validation Assay for the Inhibitors of DNA Replication in Gram-Positive Bacteria (AID 485295); also: potency is read from the fitted curve at half-maximal effect
# Procedure, shortened: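 Inhibition of DNA synthesis by the reconstituted PolC holoenzyme, monitored through PicoGreen staining of dsDNA formed from ssM13Gori, dNTPs and NTPs, with compound preincubation and room-temperature reaction.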
# [10] = target: Tumor susceptibility gene 101 protein (Homo sapiens) (UniProt Q99816); assay: qHTS Validation Assay for Iinhibitors of HIV-1 Budding by Blocking the Interaction of PTAP/TSG101 (AID 485342; calls by dose curve)
# Procedure, shortened: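 Compound wells held the Tsg101 binding domain (10 uM) and a FITC-conjugated PTAP peptide (50 nM) in buffer at pH 7.5 containing 0.15 M NaCl and 0.01% Tween 20; polarization was recorded after 20 min, r.t.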
# [11] = target: Beta-2 adrenergic receptor (Homo sapiens) (UniProt P07550); assay: qHTS validation assay of beta-arrestin-biased ligands of beta2-adrenergic receptor (AID 485366)
# Procedure, shortened: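 Tango cells (recombinant beta2-AR with recombinant beta-arrestin; recruitment releases tTA driving luciferase) were treated with compounds titrated up to 46 microM for 18 hr at 37 degrees C. Luminescence gave %Activity, and concentration-response curves were curve-classified.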
# [12] = target: ATP-dependent 6-phosphofructokinase (Trypanosoma brucei brucei) (UniProt O15648); assay: qHTS Validation Assay to Find Inhibitors of T. brucei phosphofructokinase (AID 485368); also: potency is read from the fitted curve at half-maximal effect
# Procedure, shortened: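 Compounds (up to 57 uM, titration series) were pinned into substrate buffer, then 1.25 nM PFK added; after 45 min at room temperature, ADP product was quantified by ADP-Glo luminescence and concentration-response curves fitted.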
# [13] = target: Thioredoxin reductase 1, cytoplasmic (Rattus norvegicus) (UniProt O89049); assay: qHTS Assay for Substrates of Mammalian Selenoprotein Thioredoxin Reductase 1 (TrxR1) (AID 488772);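 also: NADPH fluorescence in the first read after selenite addition and not the 8 min delta; a drop in NADPH fluorescence below the no-compound background marks a TrxR1 substrate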
# Procedure, shortened: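 Quantitative HTS in Tris-HCl buffer at pH 7.5 with EDTA and Tween-20, using rat TrxR1, 400 uM NADPH and 400 uM selenite (final). A fall in initial NADPH fluorescence relative to background marked substrate behaviour.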
# [14] = target: Flap endonuclease 1 (Homo sapiens) (UniProt P39748); assay: qHTS Validation Assay for the Inhibitors of Human Flap endonuclease 1 (FEN1) (AID 488816); also: potency is read from the fitted curve at half-maximal effect
# Procedure, shortened: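 Readings taken at 0 and 15 min after starting the reaction with 50 nM (final) substrate supplied the signal. Compounds had first sat with 10 nM FEN1 reagent for 15 min at room temperature. Values come from Hill-equation concentration-response fits.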
# [15] = target: M-phase phosphoprotein 8 (Homo sapiens) (UniProt Q99549); assay: qHTS Validation Assay for Inhibitors for MPP8 Chromodomain Interactions with Methylated Histone Tails (AID 488949); also: potency is read from the fitted curve at half-maximal effect; nearly all actives have a fitted effect of over 55% in size
# Procedure, shortened: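 Chemiluminescent proximity assay: histidine-tag capture via nickel acceptor beads, biotin peptide via streptavidin donor beads. Protein and peptide each at 50 nM, pH 7.4, with 30 min incubations at room temperature for complex formation, compound exposure and bead binding.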
# [16] = target: Transient receptor potential cation channel subfamily V member 1 (Homo sapiens) (UniProt Q8NER1); assay: HTS Assay for Compounds that Act as Enhancers of the Vanilloid Receptor 1 (AID 488979)
# Procedure, shortened: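 Calcium influx kinetics via Fluo-8 (480/520 nm) in TRPV1-expressing cells, 2000/well cultured overnight at 35.5C. Compound-alone read 3 min (agonist phase), followed by EC20 capsaicin challenge for 2 min (enhancer phase).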
# [17] = target: Thyrotropin receptor (Homo sapiens) (UniProt P16473); assay: qHTS Assay for Antagonists of the Thyroid Stimulating Hormone Receptor (AID 488980)
# Procedure, shortened: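 Inhibition of TSH-stimulated cAMP accumulation was quantified by homogeneous time-resolved FRET in TSHR-transfected HEK293 cells. Agonist: TSH, 4 nM final (EC80).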
# [18] = target: D(1A) dopamine receptor (Homo sapiens) (UniProt P21728); assay: HTS Assay for Allosteric Agonists of the Human D1 Dopamine Receptor: Primary Screen for Agonists (AID 488981)
# Procedure, shortened: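 Calcium flux in an inducible, force-coupled HEK293 Trex D1 line (overnight at 30 C): agonist mode is the 180 s kinetic read after compound; potentiator mode is the following 180 s read after dopamine at EC20.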
# [19] = target: D(1A) dopamine receptor (Homo sapiens) (UniProt P21728); assay: HTS Assay for Allosteric Agonists of the Human D1 Dopamine Receptor: Primary Screen for Antagonists (AID 488983);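 also: calcium flux response to an EC80 dopamine challenge measured with no-wash dye; nearly all actives have a fitted effect of over 65% in size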
# Procedure, shortened: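 Cells are induced with tetracycline and incubated overnight at 30 C, then loaded with calcium dye for 30 to 90 minutes at room temperature. Compound addition is followed by a 180 s read, then an EC80 dopamine addition and another 180 s read.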
# [20] = Validation screen for small molecules that induce genotoxicity in human embryonic kidney (HEK293T) cells expressing luciferase-tagged ELG1 (AID 493106)
# Procedure, shortened: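 Luminescence from an ELG1-luciferase fusion serves as the read-out, rising when genetic stress elevates ELG1 protein. HEK293T reporter cells (2,000 per well) received 23 nL compound, incubated 16 hr at 37 °C, then ONE-Glo for 30 min at room temperature.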
# Sequence of M-phase phosphoprotein 8 (Homo sapiens) (Q99549 whole entry, looked up): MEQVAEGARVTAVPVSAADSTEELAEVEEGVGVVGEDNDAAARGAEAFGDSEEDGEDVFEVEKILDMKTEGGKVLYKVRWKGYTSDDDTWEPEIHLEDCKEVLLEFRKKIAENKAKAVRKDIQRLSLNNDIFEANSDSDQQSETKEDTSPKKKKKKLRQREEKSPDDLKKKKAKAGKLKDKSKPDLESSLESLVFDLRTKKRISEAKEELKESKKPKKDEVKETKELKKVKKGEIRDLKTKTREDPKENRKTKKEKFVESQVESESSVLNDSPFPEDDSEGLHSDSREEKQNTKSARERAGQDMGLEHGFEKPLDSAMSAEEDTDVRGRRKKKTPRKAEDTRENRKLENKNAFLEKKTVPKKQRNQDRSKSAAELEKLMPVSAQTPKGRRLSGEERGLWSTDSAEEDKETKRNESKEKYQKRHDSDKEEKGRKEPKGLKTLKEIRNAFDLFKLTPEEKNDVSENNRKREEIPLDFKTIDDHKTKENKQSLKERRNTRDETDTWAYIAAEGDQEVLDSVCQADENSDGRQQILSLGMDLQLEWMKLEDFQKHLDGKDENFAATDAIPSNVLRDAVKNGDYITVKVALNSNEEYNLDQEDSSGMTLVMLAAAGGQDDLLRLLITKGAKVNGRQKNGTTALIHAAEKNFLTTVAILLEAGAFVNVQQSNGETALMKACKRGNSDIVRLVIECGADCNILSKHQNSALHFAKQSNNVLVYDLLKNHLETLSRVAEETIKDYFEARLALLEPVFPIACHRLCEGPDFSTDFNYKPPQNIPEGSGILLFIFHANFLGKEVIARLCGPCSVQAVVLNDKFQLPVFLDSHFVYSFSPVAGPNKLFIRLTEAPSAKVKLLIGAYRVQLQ
# Sequence of D(1A) dopamine receptor (Homo sapiens) (P21728 whole entry, looked up): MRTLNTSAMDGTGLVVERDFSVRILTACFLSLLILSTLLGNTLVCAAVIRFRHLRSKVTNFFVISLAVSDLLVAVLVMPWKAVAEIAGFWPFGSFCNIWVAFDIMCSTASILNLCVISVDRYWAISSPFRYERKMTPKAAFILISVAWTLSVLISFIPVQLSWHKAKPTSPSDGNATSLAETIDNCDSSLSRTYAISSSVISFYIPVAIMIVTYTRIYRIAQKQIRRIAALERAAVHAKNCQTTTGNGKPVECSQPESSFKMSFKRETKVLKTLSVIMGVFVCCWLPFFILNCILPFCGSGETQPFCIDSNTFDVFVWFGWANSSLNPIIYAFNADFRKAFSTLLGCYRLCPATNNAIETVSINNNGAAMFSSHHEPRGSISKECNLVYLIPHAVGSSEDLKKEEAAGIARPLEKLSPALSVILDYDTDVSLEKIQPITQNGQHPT
# Sequence of ATP-dependent 6-phosphofructokinase (Trypanosoma brucei brucei) (O15648 whole entry, looked up): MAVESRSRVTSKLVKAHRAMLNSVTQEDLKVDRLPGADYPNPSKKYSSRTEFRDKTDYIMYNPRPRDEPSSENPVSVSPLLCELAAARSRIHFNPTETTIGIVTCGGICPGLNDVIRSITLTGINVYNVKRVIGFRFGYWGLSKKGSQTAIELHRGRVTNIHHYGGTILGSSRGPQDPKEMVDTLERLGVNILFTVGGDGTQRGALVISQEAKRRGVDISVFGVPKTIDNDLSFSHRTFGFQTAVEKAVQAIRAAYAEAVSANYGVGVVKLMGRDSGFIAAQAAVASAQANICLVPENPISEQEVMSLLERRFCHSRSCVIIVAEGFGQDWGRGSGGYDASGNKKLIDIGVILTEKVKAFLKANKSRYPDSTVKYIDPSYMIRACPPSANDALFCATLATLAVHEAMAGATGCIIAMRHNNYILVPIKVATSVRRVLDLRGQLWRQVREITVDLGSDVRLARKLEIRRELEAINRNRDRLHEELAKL
# Sequence of Ubiquitin carboxyl-terminal hydrolase 2 (Homo sapiens) (O75604 whole entry, looked up): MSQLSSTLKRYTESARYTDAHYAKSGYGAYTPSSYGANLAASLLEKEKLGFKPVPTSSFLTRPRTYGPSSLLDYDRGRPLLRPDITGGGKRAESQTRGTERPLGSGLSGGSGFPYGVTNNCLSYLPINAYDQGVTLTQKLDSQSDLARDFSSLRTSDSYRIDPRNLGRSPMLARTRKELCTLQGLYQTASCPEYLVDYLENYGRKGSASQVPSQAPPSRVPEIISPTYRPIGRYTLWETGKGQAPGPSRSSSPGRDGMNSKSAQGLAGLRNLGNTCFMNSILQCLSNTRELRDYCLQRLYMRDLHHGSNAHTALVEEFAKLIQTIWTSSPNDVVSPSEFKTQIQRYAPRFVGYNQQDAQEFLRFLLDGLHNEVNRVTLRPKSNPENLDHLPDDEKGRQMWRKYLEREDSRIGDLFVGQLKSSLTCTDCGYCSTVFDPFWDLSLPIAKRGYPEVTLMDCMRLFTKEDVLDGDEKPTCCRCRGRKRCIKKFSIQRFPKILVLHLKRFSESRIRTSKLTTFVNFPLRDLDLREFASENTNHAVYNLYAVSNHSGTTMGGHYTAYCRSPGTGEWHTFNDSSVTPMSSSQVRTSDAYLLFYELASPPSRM
# Sequence of Thioredoxin reductase 1, cytoplasmic (Rattus norvegicus) (O89049 whole entry, looked up): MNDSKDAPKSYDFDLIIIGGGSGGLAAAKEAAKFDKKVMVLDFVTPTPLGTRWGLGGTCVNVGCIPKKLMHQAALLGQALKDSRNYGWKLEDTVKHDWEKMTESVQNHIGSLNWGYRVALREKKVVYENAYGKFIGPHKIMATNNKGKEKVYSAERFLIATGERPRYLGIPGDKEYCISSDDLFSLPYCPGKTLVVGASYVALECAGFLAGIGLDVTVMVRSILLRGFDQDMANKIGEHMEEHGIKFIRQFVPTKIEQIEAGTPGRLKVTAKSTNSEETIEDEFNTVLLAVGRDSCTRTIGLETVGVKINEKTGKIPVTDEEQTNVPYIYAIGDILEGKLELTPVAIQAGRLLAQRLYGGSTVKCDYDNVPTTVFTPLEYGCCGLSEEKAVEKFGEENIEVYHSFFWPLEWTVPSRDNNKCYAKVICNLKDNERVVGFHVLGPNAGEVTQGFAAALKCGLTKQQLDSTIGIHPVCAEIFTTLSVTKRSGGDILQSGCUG
# Sequence of Thyrotropin receptor (Homo sapiens) (P16473 whole entry, looked up): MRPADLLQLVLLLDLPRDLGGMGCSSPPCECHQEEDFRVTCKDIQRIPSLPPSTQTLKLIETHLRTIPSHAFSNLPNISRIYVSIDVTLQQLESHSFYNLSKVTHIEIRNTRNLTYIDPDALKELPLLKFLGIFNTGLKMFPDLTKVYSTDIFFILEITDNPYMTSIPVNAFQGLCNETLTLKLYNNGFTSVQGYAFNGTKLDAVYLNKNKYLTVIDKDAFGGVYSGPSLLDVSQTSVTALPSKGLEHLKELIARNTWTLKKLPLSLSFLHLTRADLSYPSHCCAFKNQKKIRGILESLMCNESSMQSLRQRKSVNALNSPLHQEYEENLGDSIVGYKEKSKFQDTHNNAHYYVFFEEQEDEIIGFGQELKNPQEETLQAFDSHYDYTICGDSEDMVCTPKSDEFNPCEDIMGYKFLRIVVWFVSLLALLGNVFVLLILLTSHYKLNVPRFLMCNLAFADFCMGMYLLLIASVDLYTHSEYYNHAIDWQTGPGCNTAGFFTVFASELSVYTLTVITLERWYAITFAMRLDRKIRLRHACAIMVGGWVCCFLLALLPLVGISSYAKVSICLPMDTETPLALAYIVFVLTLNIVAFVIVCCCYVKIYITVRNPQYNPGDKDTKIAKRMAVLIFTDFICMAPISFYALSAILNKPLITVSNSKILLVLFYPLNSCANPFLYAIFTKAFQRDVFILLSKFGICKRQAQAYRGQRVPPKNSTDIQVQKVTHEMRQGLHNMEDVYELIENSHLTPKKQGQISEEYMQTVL
# Sequence of Transient receptor potential cation channel subfamily V member 1 (Homo sapiens) (Q8NER1 whole entry, looked up): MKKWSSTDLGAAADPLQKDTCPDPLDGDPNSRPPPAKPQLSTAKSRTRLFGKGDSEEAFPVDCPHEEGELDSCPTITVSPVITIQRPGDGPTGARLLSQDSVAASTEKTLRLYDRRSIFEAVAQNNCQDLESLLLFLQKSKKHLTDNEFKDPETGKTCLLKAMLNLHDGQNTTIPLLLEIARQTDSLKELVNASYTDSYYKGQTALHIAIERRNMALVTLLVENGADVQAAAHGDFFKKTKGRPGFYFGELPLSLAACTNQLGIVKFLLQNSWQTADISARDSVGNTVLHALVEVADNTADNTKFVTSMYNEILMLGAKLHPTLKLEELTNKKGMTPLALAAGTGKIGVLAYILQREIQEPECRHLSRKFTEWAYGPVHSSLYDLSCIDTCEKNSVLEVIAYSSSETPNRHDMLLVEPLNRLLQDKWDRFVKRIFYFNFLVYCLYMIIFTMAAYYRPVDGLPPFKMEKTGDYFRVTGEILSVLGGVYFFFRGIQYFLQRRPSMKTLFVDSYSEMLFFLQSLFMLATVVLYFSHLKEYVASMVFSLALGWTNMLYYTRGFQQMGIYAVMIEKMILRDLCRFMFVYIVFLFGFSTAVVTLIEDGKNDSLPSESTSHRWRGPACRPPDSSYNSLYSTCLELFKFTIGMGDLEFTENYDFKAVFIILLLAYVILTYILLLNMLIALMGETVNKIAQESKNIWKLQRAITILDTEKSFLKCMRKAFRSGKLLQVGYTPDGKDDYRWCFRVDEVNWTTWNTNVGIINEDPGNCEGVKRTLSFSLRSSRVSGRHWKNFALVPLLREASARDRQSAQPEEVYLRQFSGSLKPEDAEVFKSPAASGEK
# Sequence of Flap endonuclease 1 (Homo sapiens) (P39748 whole entry, looked up): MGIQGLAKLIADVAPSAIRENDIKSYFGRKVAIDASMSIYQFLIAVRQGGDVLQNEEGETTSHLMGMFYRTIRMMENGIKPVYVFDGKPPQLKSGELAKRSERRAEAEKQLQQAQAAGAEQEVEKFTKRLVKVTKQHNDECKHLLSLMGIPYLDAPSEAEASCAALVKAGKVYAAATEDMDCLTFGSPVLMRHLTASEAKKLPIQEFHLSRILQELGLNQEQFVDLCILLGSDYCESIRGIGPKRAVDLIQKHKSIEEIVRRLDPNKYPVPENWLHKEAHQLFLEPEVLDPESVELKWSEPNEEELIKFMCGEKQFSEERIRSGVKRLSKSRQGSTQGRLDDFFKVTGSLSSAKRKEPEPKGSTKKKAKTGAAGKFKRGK
smiles,measurement,setting,value
Nc1c(S(=O)(=O)O)cc(Nc2ccc(Nc3nc(Cl)nc(Nc4ccc(S(=O)(=O)O)cc4)n3)c(S(=O)(=O)O)c2)c2c1C(=O)c1ccccc1C2=O,Potency,[1],inactive
same,Potency,[2],1 µM (active)
same,Potency,[3],6.31 µM (active)
same,outcome,[4],inactive
same,outcome,[5],inactive
same,Potency,[6],inactive
same,Potency,[7],inactive
same,Potency,[8],4.65 µM (active)
same,Potency,[9],5.32 µM (active)
same,outcome,[10],inactive
same,outcome,[11],inactive
same,Potency,[12],2.39 µM (active)
same,outcome,[13],inactive
same,Potency,[14],0.947 µM (active)
same,Potency,[15],1.58 µM (active) and 844 nM (active)
same,outcome,[16],inactive
same,outcome,[17],inactive
same,outcome,[18],inactive
same,outcome,[19],inactive
same,Potency,[20],inactive
